Screens from PubChem.
Hits are enriched below; roughly 7.5% of the tested compounds scored in any of these assays.
KinaseGlo FLuc: Counterscreen for Luciferase (Kinase-Glo TM) Inhibition; AID 1379, 2008; Luciferin 4-monooxygenase (Photuris pensylvanica), Q27757; 200,000 tested, 0.28% active; Potency, µM (titrated, usually from 38.3 µM), inactives show at the highest dose activity change, negative = inhibition, most hits filed as inhibitors; Kinase-Glo luciferase, ATP luminescence, 8 min; also: % is scaled to controls: 0 for no effect and ±100 for the full control effect; nearly all actives have a fitted effect of over 60% in size
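Luminescence was the read-out, taken after 8-minute incubation at ambient temperature. Luciferase turned over luciferin with 10 uM ATP in imidazole pH 7.2 buffer containing KCl, MgCl2, Tween 20 and BSA.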
Rab9 promoter act: qHTS Assay for Rab9 Promoter Activators | Huh7 Rab9 promoter-luciferase reporter, luminescence, 24 h | AID 485297, 2010 | Potency, µM (top dose mostly 9.22 µM), without a hit: at the top dose activation, negative = inhibition, most hits filed as activators | 320,000 tested, 2.8% active; also: % of control where 0% means no effect; nearly all actives have a fitted effect of over 60% in size
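Using Huh7 cells stably transfected with Rab9 promoter–luciferase, compounds were incubated 24 h at 37 °C, 5% CO2; luciferase luminescence was read 10 min after reagent addition.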
SMN2 splice up: qHTS Assay for Enhancers of SMN2 Splice Variant Expression | HEK293 SMN2-luciferase splicing reporter, luminescence, 30-36 h | Potency, µM (top dose mostly 46.1 µM), without a hit: at the highest dose activity change, positive = activation, actives largely listed as activators | 210,000 tested, 2.8% active; also: % of control where 0% means no effect; nearly all actives have a fitted effect of over 55% in size
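HEK293 cells carry an SMN2 […]–luciferase reporter in which exon 7 inclusion puts luciferase in frame. Cells were plated 10-12 h before compound addition, then incubated 30-36 h at 37C. ONE-Glo luminescence was read; sodium butyrate at 4.5 mM final served as control.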
ELG1 genotox: qHTS screen for small molecules that induce genotoxicity in human embryonic kidney (HEK293T) cells expressing luciferase-tagged ELG1; Potency, µM (series often up to 46 µM), for the others: top-dose activity change, positive = activation, usual class: activators; HEK293T ELG1-luciferase reporter, luminescence, 16 h; 330,000 tested, 1.3% active; also: % of control where 0% means no effect; nearly all actives have a fitted effect of over 60% in size
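HEK293T cells expressing luciferase-tagged ELG1 were treated with compound or DMSO for 16 hr at 37°C. Luciferase activity was then read after 30 min with ONE-Glo at room temperature; rising signal flags genetic stress.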
NPC1 promoter act: qHTS Assay for NPC1 Promoter Activators. Huh7 NPC1 promoter luciferase reporter, 24 h. Potency, µM (top dose mostly 9.22 µM), for the others: at the top dose activation, usual class: activators. 320,000 tested, 2.4% active. AID 485313, 2010; also: % of control where 0% means no effect; nearly all actives have a fitted effect of over 60% in size
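Luciferase expression driven by the NPC1 promoter was measured in stably transfected Huh7 cells after a 24 h compound incubation, using a luciferase reagent and a luminescence read.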
FLuc counter: qHTS profiling assay for firefly luciferase inhibitor/activator using purifed enzyme and Km concentrations of substrates (counterscreen for miR-21 project); Luciferin 4-monooxygenase (Photinus pyralis), P08659; Potency, µM (highest dose often 57.5 µM), inactives show at the top dose activity change, negative = inhibition, usual class: inhibitors; purified FLuc, Km substrates, luminescence inhibition; 360,000 tested, 6.9% active; AID 588342, 2011;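 also: plate controls were vehicle for no effect and reference inhibitor for full effect; nearly all actives have a fitted effect of over 55% in size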
Target sequence (P08659 whole entry, looked up): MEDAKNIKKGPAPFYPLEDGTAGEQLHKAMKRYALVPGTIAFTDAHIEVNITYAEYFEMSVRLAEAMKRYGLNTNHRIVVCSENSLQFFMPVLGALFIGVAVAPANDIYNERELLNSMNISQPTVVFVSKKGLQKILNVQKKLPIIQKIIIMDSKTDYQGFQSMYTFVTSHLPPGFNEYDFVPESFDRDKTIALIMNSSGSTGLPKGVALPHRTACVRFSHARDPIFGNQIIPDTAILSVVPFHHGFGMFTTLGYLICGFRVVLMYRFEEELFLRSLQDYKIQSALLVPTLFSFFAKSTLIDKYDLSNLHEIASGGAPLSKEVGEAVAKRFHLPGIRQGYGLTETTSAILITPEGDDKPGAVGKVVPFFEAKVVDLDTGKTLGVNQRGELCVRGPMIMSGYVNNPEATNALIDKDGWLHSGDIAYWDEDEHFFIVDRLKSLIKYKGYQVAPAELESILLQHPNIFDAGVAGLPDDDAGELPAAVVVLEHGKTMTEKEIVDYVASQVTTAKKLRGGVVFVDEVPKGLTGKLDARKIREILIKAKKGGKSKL
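Purified P. pyralis luciferase (10nM final) with 10uM D-luciferin and 10uM ATP (Km levels) in 50mM Tris acetate pH 7.5, 10mM Mg acetate, 0.01% Tween-20, 0.05% BSA; qHTS 6-point titration, ~60 µM downward; luminescence read.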
Numbers without * were called inactive; ? = inconclusive; nt = no result shown; [ ] = dose if it differs, or a comment. Calls follow the shape of the dose curve; as a rule, active = well fitted curve in the direction sought with a large enough effect; inconclusive = small, poorly fitted or top-dose-only effect, or another doubt; inactive = no such curve, though single readings can be large; an effect the other way counts as inactive or inconclusive. Potency is read from the fitted curve at half-maximal effect.

SMILES	KinaseGlo FLuc	Rab9 promoter act	SMN2 splice up	ELG1 genotox	NPC1 promoter act	FLuc counter
CC(C)(C)C(=O)CSc1nc(N)cc(=O)[nH]1	nt	-1%	nt	4%	-3%	-2%
CC(O)CNCc1ccccc1C(F)(F)F (stereo not given)	nt	11%	nt	3%	2%	-1%
CN=c1scc(-c2ccc(OC)cc2)n1/N=C(\C)c1cccnc1	3%	1%	-21%	-2%	14%	12µM*
COC(=O)C(Cc1ccccc1)NC(=O)c1ccc(C)cc1 (stereo not given)	9%	5%	-8%	-9%	-4%	6µM*
O=C(NCCCNC(=O)c1ccccn1)c1cccc(F)c1	nt	4%	nt	4%	-7%	3%
Cc1ccc2nc(-c3ccc(C)s3)c(Nc3ccc4c(c3)OCCO4)n2c1	nt	nt	13µM*	nt	nt	?
CN(C(=O)c1cnc(N2CCOCC2)c2ccccc12)c1ccccc1F	nt	nt	nt	nt	nt	0%
COc1cccc(CNC(=O)C2CCN(Cc3cc4ccccc4n3Cc3ccc(C)cc3)CC2)c1	nt	nt	nt	nt	nt	-2%
COC(=O)C(CCSC)NC(=O)C1CCN(c2ncnc3c2nc2n3CCCCC2)CC1 (stereo not given)	nt	nt	nt	nt	nt	2%
O=[N+]([O-])c1cc2c(cc1C=Nc1ccccc1)OCO2	-4%	0%	-8%	1%	-1%	-13%
CCc1ccc(NC(=O)CSc2nc(CSc3ccc(C)cc3)cc(=O)[nH]2)cc1	nt	-3%	nt	6%	-6%	19µM*
CN(C)S(=O)(=O)c1ccc2c(c1)N(CC(=O)NCc1ccccc1)C(=O)C1CCCCN21 (stereo not given)	nt	nt	nt	nt	nt	-2%
Fc1ccc(-c2cn3cc(Cc4ccccc4Cl)sc3n2)cc1	nt	nt	2.2µM*	nt	nt	0.48µM*
O=C(O)c1cccc(-n2c(O)c(C=C3N=c4ccccc4=N3)sc2=S)c1	nt	-4%	nt	-9%	-7%	13µM*
COc1ccccc1N(CC(=O)N(C)Cc1ccccc1)S(=O)(=O)c1cccs1	nt	-5%	nt	1%	0%	nt
Nc1nonc1C(=O)N/N=C/c1ccc(Br)o1	nt	-2%	nt	0%	-2%	19µM*
COc1ccc([N+](=O)[O-])cc1NCc1ccccc1	-1%	-3%	32µM*	?	-4%	1%
O=C(O)c1cc(N/N=C/c2c[nH]c3ccccc23)ccc1Cl	nt	1.6µM*	nt	?	2µM*	6.7µM*
Cc1cc(C)cc(OCc2cc(=O)n3c4c(sc3n2)CCCC4)c1	nt	nt	-1%	nt	nt	1%
O=C(Nc1ccc(F)cc1)Nc1ccccc1C(=O)NCCN1CCNC1=O	nt	1%	nt	0%	-6%	17µM*
Cc1ccc(NC(=O)c2ccccc2O)cc1	-4%	0.63µM*	2.8µM*	?	2µM*	0.95µM*
CCC(=O)N1CC2(CC(c3cccc(NC(=O)COc4ccc(Cl)cc4)c3)=NO2)C[C@@H]1C(N)=O (stereo not given in full)	nt	-2%	nt	-3%	2%	17µM*
Cc1cccc(C(=O)Nc2ccccc2SCc2cc(=O)c3cccc(C)c3[nH]2)c1	nt	nt	nt	nt	nt	-13%
COc1ccc(N=C2NC(=O)S/C2=C\c2ccc(N(C)C)cc2)cc1	-3%	?	?	?	?	21µM*
COC(=O)/C=C/c1ccc(OC(=O)OC)c(OC(=O)OC)c1	1%	-12%	14µM*	10%	-10%	-20%
SMILES	KinaseGlo FLuc	Rab9 promoter act	SMN2 splice up	ELG1 genotox	NPC1 promoter act	FLuc counter
O=C(NCc1ccco1)c1cc(-c2ccc(F)cc2)on1	6%	2.8µM*	21%	?	2.5µM*	?
Nc1c(C(=O)NC2CCCC2)c2nc3ccccc3nc2n1/N=C/c1ccco1	2%	-5%	-18%	1%	-2%	5%
O=C1/C(=C\c2ccccc2)CCc2c1[nH]c1ccccc21	-1%	?	11µM*	1.5µM*	?	2.7µM*
COC(=O)c1sc(N2C(=O)C(O)=C(C(=O)c3ccc(C)o3)C2c2ccc([N+](=O)[O-])cc2)nc1C (stereo not given)	nt	1.8µM*	nt	?	3.5µM*	19µM*
Cc1cc(C(=O)CN2C(=O)NC3(CCCCC3)C2=O)c(C)n1Cc1ccco1	1%	1.4µM*	11µM*	6.5µM*	2.2µM*	7.6µM*
CCOc1ccc(CCNC(=O)Cn2nnc(-c3ccc(OC)c(OC)c3)n2)cc1OCC	nt	nt	-3%	nt	nt	-7%
Cc1ccc(-c2nn3c(-c4ccc(C)cc4)nnc3c3ccccc23)cc1	nt	nt	-1%	nt	nt	0%
O=C(Cn1sc2ccccc2c1=O)NC12CC3CC(CC(C3)C1)C2	-1%	14%	-16%	1%	13%	7.6µM*
CCOc1ccc(C(=O)/C=C/c2ccc(OC)c(OC)c2)cc1	0%	2%	-21%	1%	-2%	17µM*
O=C(Nc1ccc(F)cc1F)c1cc(-c2ccco2)on1	4%	7%	-17%	?	-8%	4.3µM*
O=C1NC(=Nc2cccc(O)c2)S/C1=C\c1cccc([N+](=O)[O-])c1	nt	-2%	nt	13%	-1%	-18%
Cc1ccc(C(=O)NC(Cc2cccc(C(F)(F)F)c2)C(=O)O)cc1 (stereo not given)	nt	nt	nt	2%	nt	nt
O=C(CCC1N=C2c3ccccc3N=C(SCc3ccccc3Cl)N2C1=O)NCc1cccs1 (stereo not given)	nt	nt	nt	nt	nt	3%
Cc1cccc(OCC(=O)Nc2cccc(-c3nnc(-c4ccccc4)o3)c2)c1C	-3%	20%	10µM*	5%	?	2%
CC(Cc1cnccn1)NC(=O)c1cc(COc2ccc(F)cc2F)on1 (stereo not given)	nt	-8%	nt	0%	-1%	-11%
Clc1ccc2nc(COc3ccccc3)[nH]c2c1	nt	?	nt	?	-1%	12µM*
CCOC(=O)C(/C(N)=N/C(=O)Nc1ccccc1)=C(\C)O	-8%	1%	-4%	4%	6%	6µM*
Cn1c(=N)n(CC(=O)c2ccc(Cl)c(Cl)c2)c2ccccc21	nt	?	nt	?	?	0.38µM*
c1ccc(-c2n[nH]c3c2oc2ccccc23)cc1	-1%[39.9 µM]	nt	nt	nt	nt	nt
CCOc1ccccc1NC(=O)Cn1ncc2c(=O)oc3ccc(C)cc3c21	nt	nt	-12%	nt	nt	1%
O=C(N/N=C1\CCc2ccccc21)c1ccc(O)cc1	-27%	2.8µM*	18µM*	4.6µM*	2.8µM*	7.6µM*
CC(C)(C)c1ccc(C(=O)Cn2nc(C(=O)O)c3ccccc3c2=O)cc1	nt	0%	nt	-8%	-8%	9.5µM*
CCn1c(SCC(=O)Nc2ccc(OCc3ccccc3)cc2)nnc1-c1ccco1	7%	-4%	-32%	-9%	-4%	15µM*
